From PubChem BioAssay (NCI)
About 79,000 compounds went through this panel and 15% of them were active in at least one assay; those are over-represented in the sample as a whole. Values without a mark were called inactive. Rule as the data show it: active = growth inhibition above about 70%; inactive = the rest.

Assay: NCI Yeast Anticancer Drug Screen. Data for the mec2-1 strain (AID 157)
Conditions: S. cerevisiae mec2-1 strain, at 50.0 µM, hits give high values
Experimental: Growth inhibition of yeast strains with defined genetic alterations is measured as a screen for potential anti-cancer activity. Selected strains with alterations in DNA damage repair or cell cycle control were exposed to compounds and growth inhibition was measured relative to vehicle treated controls. The strain used in this assay is mec2-1

SMILES | growth inhibition [%]
Cc1cc(C(=O)NN)c(C#N)c(=O)[nH]1 | -5.55
CCOC(=O)c1ccc(NC(=O)Nc2nccs2)cc1 | -10.8
O=C(c1ccccc1)c1ccc(-c2ccc(O)cc2)cc1 | 23.5
S=c1nc(-c2ccccn2)c(-c2ccccn2)n[nH]1 | -9.05
CNc1ccccc1C(=O)N/N=C/C=C/c1ccccc1 | 0.35
O=C(O)Cc1ccc(Cl)cc1 | -15.3
CCOC(OCC)C(=O)c1ccccc1 | -19.9
COc1cc(C(=O)O)c(O)c(C(C)(C)C)c1 | 4.25
N#C/C(=C\c1ccc2c(c1)OCO2)c1ccccc1 | -0.7
CCOS(=O)(=O)c1ccc([N+](=O)[O-])cc1 | 5.95
C=CCc1cc(OC)c(O)c(OC)c1 | 1.3
CC(C)C(=O)OCCOc1ccc(C(C)(C)C)cc1 | 3.1
CCOC(=O)CNC | -3.25
Cc1[nH]n(-c2ccccc2)c(=O)c1C=NC(=S)C(N)=S | -22.9
C/C(=N\N=C(/C)c1cccc([N+](=O)[O-])c1)c1cccc([N+](=O)[O-])c1 | -21
O=S(Cc1ccccc1)/C(=C/NC(=S)Nc1ccccc1)c1ccccc1 (stereo not given) | -25.1
Nc1nc(Cl)cc(Cl)n1 | 3.15
CCCc1cccc(CCC)c1NC(=O)Nc1cc(Cl)cc(Cl)c1 | 19.9
NC(=S)N/N=C/c1ccc(Cl)cc1 | 23.8
Clc1cccc(Cl)c1CSc1nc2ccccc2n2cccc12 | -26.8

SMILES | growth inhibition [%]
N#CCCN1C(=O)CCC1C(=O)O (stereo not given) | -11.2
Oc1cccc(CNC2CCCCC2)c1 | 0.25
CCOC(=O)c1c(C)[nH]c(C)c1C=O | -0.05
CCC(C)c1c(N)n(S(=O)(=O)c2ccc(C)cc2)oc1=O (stereo not given) | 6.8
Cc1nc(C)c(C(=O)O)cc1C(=O)O | -17.8
O=C(O)c1ccc(OCc2ccccc2)cc1 | 11.2
Nc1ncnc(Nc2ccc(C(F)(F)F)cc2)n1 | 8.35
O=S(=O)(O)C(C(I)I)S(=O)(=O)O | -19.8
CCNc1ccc2ccccc2c1N=Nc1ccc(N=Nc2ccccc2)cc1 | -30
CCCCCCCCCCCCCC/C=C\C(CC(=O)O)C(=O)O (stereo not given) | -15.5
CCCCCCCCCCCCCCCCOc1ccccc1NC(=O)CC(C)=O | -18.9
c1ccc2[nH]c(Cc3nc4ccccc4[nH]3)nc2c1 | -14.4
CCOC(=O)CSCCC#N | 2.35
Cc1ccc(C)c(CCO)c1 | -38.5
C/C(O)=C(/C=N/C(=S)Nc1ccccc1)C(=O)Nc1ccccc1C | 5.6
O=c1cc(C(F)(F)F)[nH]c(=S)[nH]1 | -5.05
COc1cccc(C(=O)O)c1OC | 14.4
Oc1cccnc1CN1CCCC1 | -12.8
CC(=O)c1cccc(NS(=O)(=O)c2ccc(C)cc2)c1 | -21.2
COC(CCCl)c1ccc(Cl)cc1 (stereo not given) | -43
